# Test results as given in the supplement of paper PMC10933113.
# ± gives the uncertainty stated by the source.
# System: THP-1
# Experiment: CD54 surface expression induction over DMSO control (% over DMSO); higher = stronger dendritic cell activation
# Settings: exposure time: 24 h
# Protocol: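 hCLAT-like CD54 and CD86 surface expression on THP1 cells after 24 h exposure at a single concentration (highest non-cytotoxic concentration, or 100-200 µM if not cytotoxic). Flow cytometry (iQue) was run on 5,000 live cells.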
row,SMILES,CD54 surface expression induction
1,COc1cc(/C=C2\CCC/C(=C\c3ccc(O)c(OC)c3)C2=O)ccc1O [Cyclovalone] (10 µM),-1.01 ± 3
2,Cc1ccc(N)cc1O [5-Amino-2-methylphenol] (200 µM),34.1 ± 7.2
3,COc1cc(C(C)C)c2c(c1)S(=O)(=O)N(COc1cc(=O)n3cccc(OCCN4CCCCC4)c3n1)C2=O (100 µM),61 ± 55
4,Clc1ccccc1-c1nc(-c2ccncc2)no1 [Pifexole] (100 µM),-5.59 ± 1.4
5,COC(=O)Nc1nc2ccc(C(=O)C3CC3)cc2[nH]1 [Cyclobendazole] (100 µM),-7.19 ± 4.8
6,Clc1ccc(C(Cn2ccnc2)OCc2c(Cl)cccc2Cl)c(Cl)c1 (stereo not given) [Isoconazole] (100 µM),56.6 ± 9.5
7,O=C1OC(OC(=O)c2cccnc2Nc2cccc(C(F)(F)F)c2)c2ccccc21 (stereo not given) [Talniflumate] (100 µM),1.7 ± 0.62
8,C=CC(=O)OCCn1c(=O)n(CCOC(=O)C=C)c(=O)n(CCOC(=O)C=C)c1=O (10 µM),3.33 ± 5.3
9,COc1ccc(C(=O)/C(Br)=C\C(=O)O)cc1 [Cytembena] (200 µM),62.5 ± 6.9
10,CC(=O)Oc1ccc(C(c2ccc(OC(C)=O)cc2)c2ccccn2)cc1 [Bisacodyl] (100 µM),-7.9 ± 29
11,Cc1c(C)n(Cc2ccccc2)c2ccc(C(=O)OCCN(C)C)cc12 [Indocate] (200 µM),30.6 ± 5
12,Nc1ncn([C@@H]2O[C@H](CO)[C@@H](O)[C@H]2O)c(=O)n1 [5-Azacytidine] (10 µM),-4.02 ± 3.5
13,"CC(C)c1ccc2cc(C(C)C)ccc2c1 [2,6-Diisopropylnaphthalene] (200 µM)",10.1 ± 1.7
14,O=c1cc(-c2ccccc2)oc2cc(O)cc(O)c12 [Chrysin] (100 µM),18.9 ± 1.4
15,O=c1cc(-c2ccccc2)oc2ccccc12 [Flavone] (200 µM),62.9 ± 14
16,"S=C(NC1CCCCC1)NC1CCCCC1 [N,N'-Dicyclohexylthiourea] (10 µM)",-7.65 ± 5.2
17,CCOc1ccc2nc3cc(N)ccc3c(N)c2c1 [Ethacridine lactate monohydrate] (200 µM),-29.7 ± 6.5
18,CCN(CC)c1ccc(C(=O)c2ccccc2C(=O)O)c(O)c1 [2-[4-(Diethylamino)-2-hydroxybenzoyl]benzoic acid] (10 µM),-5.88 ± 5
19,"Nc1nnc(-c2ccc([N+](=O)[O-])o2)o1 [2-Amino-5-(5-nitro-2-furyl)-1,3,4-oxadiazole] (10 µM)",-7.68 ± 3.2
20,O=c1[nH]sc2cc(Cl)ccc12 [Ticlatone] (10 µM),-4.79 ± 7.2

row,SMILES,CD54 surface expression induction
1,O=C(NS(=O)(=O)/C=C/c1cccs1)c1ccc(F)cc1Br (200 µM),4.11 ± 1.7
2,NC(=O)n1c(O)c(C(=O)c2cccs2)c2cc(Cl)ccc21 [Tenidap*] (200 µM),157 ± 35
3,CCOc1ccc2nc(S(N)(=O)=O)sc2c1 [Ethoxzolamide] (200 µM),3.81 ± 6
4,"CC(O)C#CC(C)O (stereo not given) [Hex-3-yne-2,5-diol] (10 µM)",6.05 ± 3.8
5,C=C1CC[C@H](O)C/C1=C/C=C1\CCC[C@]2(C)[C@@H]([C@H](C)/C=C/[C@H](C)C(C)C)CC[C@@H]12 [Ergocalciferol*] (100 µM),108 ± 7.2
6,CC(C)C[C@H](NC(=O)[C@H](Cc1ccccc1)NC(=O)c1cnccn1)B(O)O [Bortezomib] (10 µM),28.8 ± 9.9
7,Oc1c(I)cc(Cl)c2cccnc12 [Clioquinol] (100 µM),141 ± 67
8,C/C=C1\C(=O)C[C@H]2[C@@H]3CCC4=CC(=O)CC[C@]4(C)[C@H]3CC[C@]12C [Guggulsterone Z] (100 µM),-3.76 ± 3.3
9,CCCCCCCCCCCC(=O)NCCCN(C)C [N-[3-(Dimethylamino)propyl]dodecanamide] (200 µM),14.4 ± 11
10,CCCCCCCC/C=C\CCCCCCCC(=O)N(C)CC(=O)O [Oleyl sarcosine] (100 µM),6.04 ± 0.79
11,CC(=O)Oc1ccc(C2(c3ccc(OC(C)=O)cc3)C(=O)Nc3ccccc32)cc1 [Oxyphenisatin acetate] (100 µM),9.56 ± 1.9
12,C=C(C)C(=O)Nc1ccc(Cl)c(Cl)c1 [Chloranocryl] (100 µM),0.25 ± 0.41
13,CCC1OCC(COc2ccc(Oc3ccccc3)cc2)O1 (stereo not given) [Diofenolan] (10 µM),-6.06 ± 5.8
14,CCc1oc2ccccc2c1C(=O)c1cc(I)c(O)c(I)c1 [Benziodarone] (100 µM),-0.07 ± 0.74
15,O=c1n(CC2CO2)c(=O)n(CC2CO2)c(=O)n1CC1CO1 (stereo not given) [Triglycidyl isocyanurate] (10 µM),4 ± 1.7
16,C=CC(C)(CCC=C(C)C)OC(=O)CC(C)C (stereo not given) [Linalyl isovalerate] (200 µM),16.3 ± 11
17,CC(C)(C)c1ccc(C(=O)CCCCl)cc1 [4'-Tert-butyl-4-chlorobutyrophenone] (100 µM),-1.36 ± 1.9
18,O=C(Nc1ccccc1)c1cc([N+](=O)[O-])ccc1Cl [2-Chloro-5-nitro-N-phenylbenzamide] (200 µM),4.72 ± 3.4
19,[Cl][Bi]([Cl])([c]1ccccc1)([c]1ccccc1)[c]1ccccc1 [Triphenylbismuthine dichloride] (10 µM),15.8 ± 5
20,CC1=C(/C=C/C(C)=C\C=C\C(C)=C\C(=O)O)C(C)(C)CCC1 [9-cis Retinoic acid] (100 µM),44.4 ± 15
